HePTP inhibitor = inhibitors of human HePTP phosphatase, primary screen, biochemical, absorbance, leukemia target; Tyrosine-protein phosphatase non-receptor type 7 (Homo sapiens), P35236; recombinant HePTP phosphatase activity, OD absorbance; inhibition, % at 20 µM; actives 0.64% (n = 110,000); AID 521, 2006; in the data active means inhibition above about 50%;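 further: plate controls were vehicle for no effect and reference inhibitor for full effect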
PLAP activator = PLAP enzyme activators, biochemical, luminescence, HTS. activation fold at 20 µM. Alkaline phosphatase, placental type (Homo sapiens), P05187. purified PLAP enzyme, luminescent substrate read-out; active compounds read high. actives 1.2% (n = 96,000); in the data active means activation fold above about 2
Target sequence (P05187 whole entry, looked up): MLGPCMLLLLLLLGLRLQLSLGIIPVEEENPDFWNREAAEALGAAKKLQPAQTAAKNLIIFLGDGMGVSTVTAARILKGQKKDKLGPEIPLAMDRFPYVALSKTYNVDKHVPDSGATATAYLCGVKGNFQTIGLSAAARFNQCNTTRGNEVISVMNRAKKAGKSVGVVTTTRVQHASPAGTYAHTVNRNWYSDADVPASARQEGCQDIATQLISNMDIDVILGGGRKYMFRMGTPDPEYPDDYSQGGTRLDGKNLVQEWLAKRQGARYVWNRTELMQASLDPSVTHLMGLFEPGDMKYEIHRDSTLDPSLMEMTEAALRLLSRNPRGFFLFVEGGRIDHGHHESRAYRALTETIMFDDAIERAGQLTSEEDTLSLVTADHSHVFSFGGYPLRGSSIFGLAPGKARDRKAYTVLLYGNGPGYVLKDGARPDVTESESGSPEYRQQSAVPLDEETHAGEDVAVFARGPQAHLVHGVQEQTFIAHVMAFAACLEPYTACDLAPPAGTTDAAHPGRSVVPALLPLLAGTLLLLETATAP
Mac1 fbg inh = inhibitors of CD11b/CD18 adhesion to fibrinogen, primary screen, K562 cells, luminescence; inhibition, % at 10 µM; ATPlite luminescence; Mn2+ added to activate the integrin; actives 0.54% (n = 93,000); AID 1497, 2009;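 active means primary inhibition of 50% or more at 10 µM, then 40% or more on retest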
Mac1 fbg enh = enhancers of CD11b/CD18 adhesion to fibrinogen, primary screen, K562 cells, luminescence; actives 0.07% (n = 93,000); activation, % at 10 µM; Integrin beta-2 (Homo sapiens) + Integrin alpha-M (Homo sapiens), P05107+P11215; ATPlite luminescence; AID 1499, 2009;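 active means 10 µM primary screen giving 50% or more activity, confirmed by 40% or more on retest at that dose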
The depositor's hits bear a star; / = no result shown. The list is not random: actives were taken first. Their share in the collection is about 1.5%.

SMILES	HePTP inhibitor	PLAP activator	Mac1 fbg inh	Mac1 fbg enh
COc1ccc(C(=S)N2CCCC2)c(OC)c1	94.2*	/	/	/
c1coc(-c2nnc3sc(Cc4cccs4)nn23)c1	16.2	0.9	-2.7	1.5
Cc1ccc(/C(O)=C2\C(=O)C(=O)N(CCCC(=O)O)C2c2ccc3c(c2)OCO3)cc1 (centres undefined)	-2.1	/	/	/
CCC(=O)N1CCc2cc(S(=O)(=O)NC(Cc3ccccc3)C(=O)NC3CCCCC3C)ccc21 (centres undefined)	/	2.3*	1.0	-3.3
C=CCn1c(N)c(C(=O)NCC2CCCO2)c2nc3ccccc3nc21 (centres undefined)	8.9	1.6	4.8	-3.6
O=C(NC(NC(=S)Nc1ccc(Cl)c(Cl)c1)C(Cl)(Cl)Cl)c1cccc([N+](=O)[O-])c1 (centres undefined)	103.7*	/	/	/
COc1cc(C=O)ccc1OCCN1CCOCC1	102.7*	/	/	/
CCN(CC)S(=O)(=O)c1cc([N+](=O)[O-])ccc1NNC(=O)Nc1ccc(Cl)c(Cl)c1	/	1.2	99.1*	-5.3
CCOC(=O)c1c(N)sc(C(=O)Nc2ccccc2OC)c1C	3.6	/	/	/
CCCCn1c(CN2CCN(c3cccc(Cl)c3)CC2)nc2c1c(=O)n(C)c(=O)n2C	1.1	2.1*	89.9	-12.5
CCCCCn1c(CN2CCN(c3cccc(Cl)c3)CC2)nc2c1c(=O)n(C)c(=O)n2C	-12.7	1.4	11.8	-4.8
CCOC(=O)C(=CC1=C/C(=C/N(C)C)C(=O)O1)C(=O)OCC	80.9*	/	/	/
CC1=NOC(=O)/C1=C\c1ccc(-c2cc(Cl)ccc2Cl)o1	/	1.1	30.0	-5.6
Cc1cccc(OCC(=O)NNC(=O)CSc2ncc(C#N)c(N)n2)c1	/	2*	-15.8	-0.8
Cn1c(C(=O)NCCCN2CCN(c3ccccc3F)CC2)cc2c(=O)n(C)c3ccccc3c21	12.2	2.3*	13.4	-4.0
COc1ccc(Br)cc1C(=O)Nc1ccc2c(c1)oc1ccccc12	5.1	/	/	/
CC1=NOC(=O)/C1=C/c1ccc(-c2ccc(Cl)cc2)o1	/	0.9	93.6*	-6.2
O=C(COc1ccc(Cl)cc1Cl)Nc1ccccn1	6.2	0.9	98.6*	-9.5
COc1ccc([N+](=O)[O-])cc1N=Cc1c[nH]c2ccccc12	1.9	/	/	/
COc1ccc(C(=O)NNC(=O)c2cc(OC)cc(OC)c2)cc1	2.6	/	/	/
CC(C)CCN1CC(O)=C(c2nc3ccccc3[nH]2)C1=N	/	1.4	3.1	-7.7
Cc1cc(Cl)c(S(=O)(=O)N2CCCCCC2)cc1OCC(=O)NC1CCCCC1	/	2*	76.9*	-4.7
COc1ccc(CNCc2ccc([N+](=O)[O-])cc2)c(OC)c1	8.6	/	/	/
CCOC(=O)c1ccc(N2C(=O)c3n[nH]c(C)c3C2c2cccnc2)cc1 (centres undefined)	3.7	2.3*	7.9	1.8
Oc1csc(Cc2nc(-c3ccc(-c4ccccc4)cc3)cs2)n1	/	1	-1.6	161.0*
SMILES	HePTP inhibitor	PLAP activator	Mac1 fbg inh	Mac1 fbg enh
CCOC(=O)CSc1nnc(CSc2nc3sc4c(c3c(=O)[nH]2)CCC4)n1-c1ccccc1	/	2*	-33.3	2.8
O=C(NNC1=C(C(=O)C(F)(F)F)CCC1)c1ccc(O)cc1	1.3	/	/	/
CCCn1c(CN2CCN(c3cccc(Cl)c3)CC2)nc2c1c(=O)n(C)c(=O)n2C	6.4	1.5	91.0*	-8.2
COCc1cc(=O)[nH]c(Nc2nc(C)c3cc(OC)ccc3n2)n1	/	2.1*	-53.5	-3.0
CCOc1cccc(C2Nc3ccccc3NC3=C2C(=O)CC(c2ccc(OC)cc2)C3)c1 (centres undefined)	2.6	/	/	/
CN1C(=O)/C(=C/C=C/c2ccco2)SC1=S	52.0*	/	/	/
Cc1ccc(S(=O)(=O)N(CCc2ccccc2)CC(=O)NCc2cccnc2)cc1	8.1	/	/	/
COc1cc(C=C2C(=O)N(C)C(=O)N(C)C2=O)ccc1OCc1ccc([N+](=O)[O-])cc1	-5.8	/	/	/
O=C(c1ccccc1)C1C(=O)c2ccccc2C1=O	-0.6	1.2	7.7	-2.6
COc1ccc(C(=O)Nc2nnc(-c3ccccc3)o2)cc1OC	13.9	2.1*	-5.7	-1.3
O=C(CC12CC3CC(CC(C3)C1)C2)N1CCCC1	/	1	-3.6	-0.9
O=C(NCC(c1cccs1)N1CCOCC1)c1ccccc1NS(=O)(=O)c1cc([N+](=O)[O-])ccc1Cl (centres undefined)	/	/	84.6*	-8.6
O=C(CSc1nnc(-c2ccccc2)n1-c1ccccc1)N/N=C/c1ccccc1[N+](=O)[O-]	8.6	/	/	/
O=C(Nc1ccc(Cl)cc1)O/N=C\c1c[nH]c2ccccc12	2.1	/	/	/
O=C(CSc1ccccn1)Nc1ccc2c(c1)C(=O)c1ccccc1C2=O	105.2*	/	/	/
CCOc1ccccc1NC(=O)CCSc1nc2n[nH]c(C)c2c(=N)n1-c1ccccc1Cl	-7.4	1.8	-24.8	13.5
CCc1ccc(/C=C/C(=O)C2C(=O)c3ccccc3C2=O)cc1	/	1.4	95.3*	-10.8
CCCN(CCC)S(=O)(=O)c1ccc(C(=O)Nc2nnc(-c3cccc(OC)c3)o2)cc1	7.4	/	/	/
CCCCCn1c(N2CCN(c3cccc(Cl)c3)CC2)nc2c1c(=O)[nH]c(=O)n2C	4.0	2*	-1.9	1.2

Screening results as filed in PubChem.
